Assay outcomes from PubChem BioAssay.
Luc counter: Kinase-Glo luciferase inhibition (counter-screen); Kinase-Glo luciferase, ATP luminescence, 8 min; Potency, µM (series often up to 38.3 µM), most hits filed as inhibitors; 200,000 tested, 0.28% active; AID 1379; note: nearly all actives have a fitted effect of over 60% in size
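Inhibition of Kinase-Glo luciferase light generation was assessed at 10 uM ATP in pH 7.2 imidazole buffer, with luminescence measured after eight minutes at ambient temperature.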
HTT cytoprotect: Huntington cell model cytoprotection by ATP luminescence | PC12 HTT-Q103 induced, cytoprotection, ATP luminescence, 40 h | Potency, µM (titrated, usually from 56.4 µM), usual class: activators | 230,000 tested, 0.14% active; note: nearly all actives have a fitted effect of over 45% in size
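Compounds added alongside 100 nM tebufenozide, which induces toxic Q103 huntingtin exon 1-GFP in stable PC12 cells; surviving cells quantified by luminescent ATP measurement. Medium: phenol red-free DMEM, 5% equine and 5% calf serum.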
HttQ103 aggreg: reduces HttQ103-GFP aggregates in PC12 cells; 220,000 tested, 1.1% active; Potency, µM (titrated, usually from 46.1 µM), most hits filed as inhibitors; PC12 HttQ103-GFP aggregates, Acumen cytometry, 40 h; note: nearly all actives have a fitted effect of over 60% in size
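PC12 cells with ecdysone-inducible HTT exon1 Q103-GFP, induced by 100 nM tebufenozide, given compounds in a concentration series. GFP aggregates (1–25 um, 6 SD above background) counted in lysates by laser-scanning cytometry, 488 nm excitation.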
ALDH1A1 inh: inhibitors of human aldehyde dehydrogenase 1A1. AID 1030. Purified ALDH1A1, NADH fluorescence, propionaldehyde substrate. 220,000 tested, 7.3% active. P00352. Potency, µM (top dose mostly 75.3 µM), most hits filed as inhibitors; active = well fitted inhibition curve with a large enough effect, not every such curve was filed as active; inconclusive = small, poorly fitted or top-dose-only effect, or another doubt; inactive = no such curve, though single readings can be large or run the other way
Target sequence (P00352 whole entry, looked up): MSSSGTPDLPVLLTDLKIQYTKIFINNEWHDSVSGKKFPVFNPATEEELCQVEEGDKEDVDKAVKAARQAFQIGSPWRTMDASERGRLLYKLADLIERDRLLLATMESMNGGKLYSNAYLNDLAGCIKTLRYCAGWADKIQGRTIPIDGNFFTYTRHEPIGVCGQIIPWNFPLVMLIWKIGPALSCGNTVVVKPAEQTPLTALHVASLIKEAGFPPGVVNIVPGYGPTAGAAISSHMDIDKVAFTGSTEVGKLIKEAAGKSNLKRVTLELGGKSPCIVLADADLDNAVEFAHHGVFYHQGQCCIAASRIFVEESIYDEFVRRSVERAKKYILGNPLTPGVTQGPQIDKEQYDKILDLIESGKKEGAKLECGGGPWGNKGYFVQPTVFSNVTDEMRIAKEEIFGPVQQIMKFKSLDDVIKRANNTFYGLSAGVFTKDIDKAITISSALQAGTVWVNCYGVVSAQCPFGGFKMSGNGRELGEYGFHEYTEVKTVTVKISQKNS
HPGD block: blocks human HPGD enzyme activity | purified HPGD, NADH fluorescence kinetic, PGE2 substrate | 150,000 tested, 4.3% active | Potency, µM, most hits filed as inhibitors | P15428; active = well fitted inhibition curve with a large enough effect, not every such curve was filed as active; inconclusive = small, poorly fitted or top-dose-only effect, or another doubt; inactive = no such curve, though single readings can be large or run the other way
Target sequence (P15428 whole entry, looked up): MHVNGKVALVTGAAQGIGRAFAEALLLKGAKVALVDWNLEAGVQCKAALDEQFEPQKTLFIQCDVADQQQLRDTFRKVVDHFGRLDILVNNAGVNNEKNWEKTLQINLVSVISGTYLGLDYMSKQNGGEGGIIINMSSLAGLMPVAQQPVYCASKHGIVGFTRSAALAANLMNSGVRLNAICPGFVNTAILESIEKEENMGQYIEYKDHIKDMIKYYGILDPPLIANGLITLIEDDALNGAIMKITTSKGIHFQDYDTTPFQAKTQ
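NADH formation kinetics: reaction with 30 uM PGE2 and 1 mM NAD+ (final), 20 nM enzyme, Tris-HCl pH 8 with Tween 20, after 15 min compound preincubation at room temperature. Fluorescence change, last versus first of five reads.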
Lamin A splicing: modulators of lamin A splicing | Potency, µM (series often up to 46.1 µM), usual class: inhibitors | HeLa LMNA splicing GFP/RFP minigene ratio, 48 h | AID 1487 | 200,000 tested, 0.01% active; active = well fitted inhibition curve with a large enough effect in the signal ratio, with a control signal flat, not every such curve was filed as active; inconclusive = small, poorly fitted or top-dose-only effect, or effect the other way, or a change in a side signal; the % refers to the signal ratio
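S3 HeLa cells stably expressing lamin A-EGFP splicing minigene plus DsRed2, 600 cells/well, 48 h compound exposure at 37C. Laser-scanning cytometry; analysed as GFP (500-530 nm)/RFP (575-640 nm) total intensity ratio; 0.5% DMSO vehicle.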
Numbers stand for hits; . = inactive; ? = inconclusive; / = no result shown; [ ] = another dose, or the depositor's remark. An excerpt weighted towards active compounds, which were near 9% of everything screened. Unless noted, calls come from the whole dose curve; as a rule, active = well fitted curve in the direction sought with a large enough effect; inconclusive = small, poorly fitted or top-dose-only effect, or another doubt; inactive = no such curve, though single readings can be large; an effect the other way counts as inactive or inconclusive.

SMILES | Luc counter | HTT cytoprotect | HttQ103 aggreg | ALDH1A1 inh | HPGD block | Lamin A splicing
CCc1ccc(NC(=S)Nc2cccc3cnccc23)cc1 | . | . | . | 11µM | / | .[9.22 µM]
C/C(=N/N1CCN(c2ccccc2)CC1)c1cccc([N+](=O)[O-])c1 | . | . | . | . | / | .
Cc1occc1-c1nnc(SCC(=O)Nc2ccccc2-c2ccccc2)n1C | . | .[10 µM] | . | 22µM | . | ?
c1ccc(-c2nc(-c3ccco3)cs2)nc1 | . | . | . | ? | . | .
CC[C@H]1[C@@H]2C=C[C@@H]3[C@H]4C/C=C\C(=O)NCCC[C@@H]5NC(=O)C(=C5O)C(=O)CC[C@@H]4C[C@@H]3[C@H]2C[C@H]1C | / | . | / | . | / | /
O=C(OCC(=O)N1CCN(c2ccccc2)CC1)c1ccco1 | . | . | . | 2.24µM | . | .
O=S(=O)(O)[C@@H](c1ccccc1)[C@@H](O)c1ccccc1 | / | .[10 µM] | / | / | / | /
Clc1ccccc1-c1nnc2sc(CCc3ccccc3)nn12 | . | .[0.074 µM] | . | 4µM | 8.9µM | ?
CCOc1ccc(/C=C/C2=CC(C)(C)NC(=S)N2)cc1 | . | / | . | 12.6µM | / | /
O=C(CSC1=NCCS1)NC1CCCCC1 | . | .[0.074 µM] | . | . | ? | .
COc1ccc(-c2csc(Nc3ccccc3)n2)cc1 | . | .[10 µM] | . | ? | / | .
COc1ccc(C2N(C(=O)N3CCOCC3)CCN2S(=O)(=O)c2ccc(C)cc2)cc1 (configuration not stated) | . | . | .[9.22 µM] | . | . | .
CC/C(=N/NC(=O)c1ccc(Br)cc1)c1ccc(OCCN2CCOCC2)cc1 | . | .[10 µM] | . | ? | . | .
Cc1csc(NC(=O)c2ccc(N3CCCC3=O)cc2)n1 | 13µM | .[10 µM] | . | ? | / | .
CCCN1CCCc2cc(CN)ccc21 | / | .[10 µM] | 13µM | ? | / | ?
CN(C)C(=O)c1ccc(-c2ccc3ncnc(NCc4ccccc4)c3c2)cc1 | / | . | / | ? | / | ?
Cc1ccc(-n2nnnc2-c2cnc3ccc(Cl)cc3c2-c2ccccc2)cc1 | . | . | . | ? | . | .
Cn1c(SCC(=O)c2cc(Cl)c(Cl)s2)nnc1-c1ccco1 | / | .[10 µM] | .[9.22 µM] | 28µM | / | /
O=C(CSc1ccsc1[N+](=O)[O-])N1CCCCCC1 | . | . | . | ? | / | ?
CN(C(=O)c1ccc(=O)n(Cc2ccc(Cl)cc2)c1)c1ccccc1 | . | . | . | 14.1µM | / | /
O=c1cc(N2CCCCC2)[nH]c(=O)n1C1CCCCC1 | / | .[10 µM] | .[9.22 µM] | ? | / | /
CC(c1ccco1)N(C(=O)COc1ccc(Cl)cc1Cl)c1ccccn1 (configuration not stated) | . | .[10 µM] | ? | . | . | ?
Cc1cc(C)c(NC(=O)COC(=O)C2CCC(=O)N2)c(C)c1 (configuration not stated) | . | . | . | . | / | /
Cc1cc(=O)[nH]c(SCC(=O)Nc2nnc(CC(C)C)s2)n1 | . | ? | . | . | 32µM | .
Nc1ccccc1C(=O)NNC1=C(C(=O)C(F)(F)F)CCC1 | / | .[10 µM] | .[9.22 µM] | / | / | /
SMILES | Luc counter | HTT cytoprotect | HttQ103 aggreg | ALDH1A1 inh | HPGD block | Lamin A splicing
O=C(COC(=O)COc1ccccc1)Nc1ccc(S(=O)(=O)N2CCOCC2)cc1 | . | . | . | 32µM | / | /
Cn1cc(Cl)c(C(=O)NC(=S)Nc2sc3c(c2C#N)CCCCC3)n1 | . | .[10 µM] | . | ? | 10µM | .
COc1ccc(NC(=S)Nc2cc(C)[nH]n2)cc1Cl | / | .[10 µM] | .[9.22 µM] | / | / | /
O=C(NC1CC1)c1cc(-c2ccccn2)nc2ccccc12 | / | . | . | . | / | .
COc1cc(SC)ccc1C(=O)N(C)Cc1ccccc1 | . | . | . | . | ? | .
CCC(C)(C)n1nnnc1CN1CCC(c2nc3ccc(C)cc3[nH]2)CC1 | . | . | . | 10µM | . | .
COc1ccc(N2C(=O)CC(n3c(CCCCO)nc4ccccc43)C2=O)cc1 (configuration not stated) | . | .[0.074 µM] | . | 3.55µM | . | .
CC1CC(=O)Nc2ccccc2N1C(=O)Nc1ccc(F)cc1 (configuration not stated) | / | .[10 µM] | .[9.22 µM] | / | / | /
O=S(=O)(c1cccs1)N1CCN(C/C=C/c2ccccc2)CC1 | . | .[10 µM] | . | ? | . | ?
CCC(c1nnc(SCC(=O)N2CCOCC2)n1C1CCCCC1)N(C)C (configuration not stated) | / | .[10 µM] | .[9.22 µM] | / | / | /
O=C(CN(C(=O)c1ccc(Cl)cc1)C1CCCCC1)Nc1ccc(Cl)c([N+](=O)[O-])c1 | . | .[1.9 µM] | 12.6µM | ? | . | .
O=[N+]([O-])c1cc([N+](=O)[O-])c(N2CCCCCC2)cc1NCCO | . | . | . | 2.2µM | . | .
COC(=O)/C=C1\S/C(=N/NC(=O)c2ccccc2)NC1=O | . | . | . | ? | . | .
CCCCCCOc1ccccc1C(N)=O | . | . | . | . | . | ?
CC(C)(C)n1nnnc1CN1C2CCC1CC(NC(=O)Nc1ccccc1)C2 (configuration not stated) | . | .[10 µM] | . | ? | . | .
CC(C)CNC(=S)NNC(=O)c1csc2c1CCC(C)C2 (configuration not stated) | . | . | ? | . | . | ?
Cc1ccc2c(CC(=O)NCc3ccc4c(c3)OCO4)coc2c1 | . | . | . | 4.5µM | . | .
O=C(NCc1ccccn1)c1cn(-c2ccccc2)nc1-c1ccc(Cl)cc1 | . | .[10 µM] | . | ? | . | .
CC1CCCN(C(=O)C(C)Nc2cc(Cl)ccc2N2CCOCC2)C1 (configuration not stated) | . | . | . | 10µM | / | /
COc1cc(/C=N/NC(=O)Cc2cccs2)c([N+](=O)[O-])cc1OC | . | / | . | ? | . | .
COC(=O)c1c(NC(=O)/C=C/C(=O)O)sc(C)c1-c1ccc(C(C)C)cc1 | . | .[10 µM] | . | 7.9µM | / | ?
COc1ccc(Cl)cc1NC(=S)NCc1ccco1 | . | . | . | . | 13µM | .
CC(C)Cc1nnc(NC(=O)Cc2ccccc2[N+](=O)[O-])s1 | . | .[10 µM] | . | ? | 32µM | .
Cc1ccc(NC(=S)N2CCN(C(=O)c3ccccc3)CC2)c(C)c1 | . | . | . | ? | / | ?
CC1=NN(c2ccc(F)cc2)C(=O)C1C(c1cccc(O)c1)c1c(C)[nH]n(-c2ccc(F)cc2)c1=O (configuration not stated) | . | . | . | 8.9µM | 18µM | .
SMILES | Luc counter | HTT cytoprotect | HttQ103 aggreg | ALDH1A1 inh | HPGD block | Lamin A splicing
COC(=O)c1[nH]nc2c1C(=O)N(Cc1ccccc1)C2=O | . | . | . | ? | 10µM | ?
COC(=O)[C@@]1(Cc2ccc(OC)cc2)[C@@H]2C(=CC(=O)[C@H]2CC(=O)C(=O)N2CCCC2)CN1C(=O)c1ccccc1 | . | 7.1µM | ? | . | . | .
COC(=O)c1ccc(C(NC(=O)c2ccccc2)[C@]2(C)C[C@H]2C2CCCCC2)cc1 (some centres not stated) | . | . | / | 1.3µM | . | /
O=C1OC(Cc2ccccn2)C(=O)C1=C1SCCS1 (configuration not stated) | . | / | . | . | . | .
O=C(CSc1nncc2ccccc12)N1CCOCC1 | . | .[4.97 µM] | .[9.22 µM] | ? | 28µM | .
COc1ccc(CCNC(=O)c2ccc3c(c2)SC2=NS(=O)(=O)CCN23)cc1 | / | .[10 µM] | .[9.22 µM] | / | / | /
